Test [1] is described as follows: antimalarial activity against Dd2 strain (AID 2302;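 active = growth inhibition above 50% at the single 2 µM test dose, taken to imply half-maximal potency below 2 µM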;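 note: 0% = DMSO untreated growth and 100% = chloroquine plus artemisinin killed control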). The following applies: P. falciparum Dd2 in RBCs, LDH growth readout, 72 h; at 2 µM; hits give high values.
Test [2] is described as follows: HepG2 cytotoxicity, primary screen, cytotoxicity control for P. falciparum antimalarial project, cell-based, ATP luminescence (AID 2303;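 active = inhibition above 50%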;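 note: 0% = DMSO wells and 100% = digitonin-killed cells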). The following applies: HepG2 viability, 24-48 h, at 10 µM, hits give high values.
Test [3] deals with L-lactate dehydrogenase (Plasmodium falciparum (isolate CDC / Honduras)) (UniProt Q27743). Put plainly: PfLDH activity inhibition – cell lysate, 3D7 strain, counter-screen for P. falciparum growth inhibition project (AID 2304).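 Note: 0% = vehicle and 100% = reference inhibitor.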 As to conditions: P. falciparum 3D7 crude extract, LDH APAD/NBT absorbance; at 2 µM; hits give high values.
Test [4] is described as follows: inhibition of 3D7 malaria parasite growth – strain 3D7 (AID 2306).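 Note: 0% = DMSO wells and 100% = chloroquine plus artemisinin control wells.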 The following applies: P. falciparum 3D7 erythrocytic growth, LDH absorbance, 72 h; at 2 µM; hits give high values.
The target of test [5] is Calcium-dependent protein kinase 1 (Plasmodium falciparum (isolate 3D7)) (UniProt P62344). Put plainly: PfCDPK1 kinase inhibitors, biochemical, TCAMS library (AID 1159585; cut-off not given, nearly all actives have IC50 up to about 0.98 µM;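 note: inhibitors leave more ATP so luminescence rises with inhibition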). The following applies: recombinant PfCDPK1, Kinase-Glo ATP depletion luminescence.
Test [6] deals with Plasmodium falciparum protein kinase 6 (PK6, PF3D7_1337100) (UniProt Q8IDW1). Kind of test: PfPK6 kinase inhibitors, biochemical, TCAMS library (AID 1159586). The following applies: recombinant PfPK6, Kinase-Glo ATP depletion luminescence.
Test [7] addresses Protein kinase 7 (PK7), Plasmodium falciparum 3D7 (PF3D7_0213400) (UniProt Q7YTF7). Kind of test: inhibition of Plasmodium PK7 catalytic activity – biochemical, TCAMS antimalarial set, Kinase-Glo luminescence (AID 1159587). The following applies: recombinant PfPK7, Kinase-Glo ATP depletion luminescence.
Test [8] deals with Calcium-dependent protein kinase 4 (Plasmodium falciparum (isolate 3D7)) (UniProt Q8IBS5). Put plainly: PfCDPK4 kinase inhibitors, biochemical, TCAMS library (AID 1159588; cut-off not given, nearly all actives have IC50 up to about 0.91 µM). The following applies: recombinant PfCDPK4, Kinase-Glo ATP depletion luminescence. For orientation: Kinase-Glo reads ATP consumption through a luciferase reaction.

The term inhibition denotes the drop in the measured response relative to a control, in per cent.

Values without a mark were called inactive. For some of these results: Potency and affinity values are given separately. Activity calls are given as the source filed them. Unless noted, the rule behind the calls is not given here.

Sequence of L-lactate dehydrogenase (Plasmodium falciparum (isolate CDC / Honduras)) (Q27743 whole entry, looked up): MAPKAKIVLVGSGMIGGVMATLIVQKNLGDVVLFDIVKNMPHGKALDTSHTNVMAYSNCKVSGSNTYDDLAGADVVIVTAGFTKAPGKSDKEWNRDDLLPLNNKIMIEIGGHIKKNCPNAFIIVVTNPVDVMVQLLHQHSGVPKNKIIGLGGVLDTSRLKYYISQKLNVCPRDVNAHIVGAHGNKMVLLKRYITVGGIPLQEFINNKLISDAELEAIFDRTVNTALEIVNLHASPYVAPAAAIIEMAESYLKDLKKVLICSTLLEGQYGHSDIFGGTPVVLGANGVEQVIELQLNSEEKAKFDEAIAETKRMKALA
Sequence of Plasmodium falciparum protein kinase 6 (PK6, PF3D7_1337100) (Q8IDW1 1-305): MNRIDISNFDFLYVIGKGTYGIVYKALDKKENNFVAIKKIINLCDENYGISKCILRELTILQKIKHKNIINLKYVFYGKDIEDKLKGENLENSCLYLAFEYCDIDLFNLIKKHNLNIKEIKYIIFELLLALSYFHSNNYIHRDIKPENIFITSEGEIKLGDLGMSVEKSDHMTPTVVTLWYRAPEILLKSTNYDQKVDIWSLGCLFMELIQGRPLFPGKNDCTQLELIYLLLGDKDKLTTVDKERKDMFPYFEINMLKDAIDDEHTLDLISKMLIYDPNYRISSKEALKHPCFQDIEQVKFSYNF
Sequence of Calcium-dependent protein kinase 4 (Plasmodium falciparum (isolate 3D7)) (Q8IBS5 whole entry, looked up): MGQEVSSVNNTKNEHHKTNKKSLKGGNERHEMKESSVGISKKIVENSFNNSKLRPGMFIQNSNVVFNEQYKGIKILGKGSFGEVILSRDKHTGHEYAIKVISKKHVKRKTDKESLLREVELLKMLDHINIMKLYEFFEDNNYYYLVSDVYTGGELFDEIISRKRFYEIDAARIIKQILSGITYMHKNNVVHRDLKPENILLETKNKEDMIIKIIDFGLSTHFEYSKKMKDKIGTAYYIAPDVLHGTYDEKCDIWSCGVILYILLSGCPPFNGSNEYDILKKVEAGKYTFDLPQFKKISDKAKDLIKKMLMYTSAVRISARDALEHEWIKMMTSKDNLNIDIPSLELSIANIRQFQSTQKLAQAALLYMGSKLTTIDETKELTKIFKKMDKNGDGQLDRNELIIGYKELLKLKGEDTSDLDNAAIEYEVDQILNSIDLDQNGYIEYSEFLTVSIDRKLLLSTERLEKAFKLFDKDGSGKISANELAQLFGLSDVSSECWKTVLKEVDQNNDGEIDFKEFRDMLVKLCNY
Sequence of Calcium-dependent protein kinase 1 (Plasmodium falciparum (isolate 3D7)) (P62344 whole entry, looked up): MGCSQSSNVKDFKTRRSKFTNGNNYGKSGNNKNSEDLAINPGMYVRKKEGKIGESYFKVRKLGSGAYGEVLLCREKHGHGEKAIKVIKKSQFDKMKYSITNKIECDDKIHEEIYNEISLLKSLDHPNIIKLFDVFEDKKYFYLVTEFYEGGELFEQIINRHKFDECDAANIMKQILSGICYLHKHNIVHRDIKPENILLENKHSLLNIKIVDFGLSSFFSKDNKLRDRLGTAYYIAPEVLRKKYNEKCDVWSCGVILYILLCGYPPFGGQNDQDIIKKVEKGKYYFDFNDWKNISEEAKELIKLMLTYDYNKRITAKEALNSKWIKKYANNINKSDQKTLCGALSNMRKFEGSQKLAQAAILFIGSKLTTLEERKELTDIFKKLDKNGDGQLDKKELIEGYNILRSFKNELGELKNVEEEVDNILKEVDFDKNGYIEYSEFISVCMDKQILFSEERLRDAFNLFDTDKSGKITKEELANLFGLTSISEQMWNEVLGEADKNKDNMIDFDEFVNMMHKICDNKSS
Sequence of Protein kinase 7 (PK7), Plasmodium falciparum 3D7 (PF3D7_0213400) (Q7YTF7 1-343): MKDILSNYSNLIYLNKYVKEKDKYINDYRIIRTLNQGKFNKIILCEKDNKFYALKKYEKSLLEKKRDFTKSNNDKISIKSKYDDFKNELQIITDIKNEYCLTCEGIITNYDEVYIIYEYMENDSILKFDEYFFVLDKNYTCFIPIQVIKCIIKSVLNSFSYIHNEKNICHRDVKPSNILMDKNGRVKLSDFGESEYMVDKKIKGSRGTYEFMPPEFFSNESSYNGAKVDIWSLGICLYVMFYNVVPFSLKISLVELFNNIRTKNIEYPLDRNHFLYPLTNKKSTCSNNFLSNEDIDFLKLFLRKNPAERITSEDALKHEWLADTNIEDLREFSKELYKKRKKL

On to `Fc1ccc(-c2cc(NCCCn3ccnc3)nc(-c3cccnc3)n2)cc1`, for which the growth inhibition in test [1] is 70% (active); in test [4] it was 99% (active). The results for the inhibition in test [2] and in test [3] were 11% and 0%, respectively. The outcome in test [5], in test [6], in test [7] and in test [8] was inactive.

Take `CN1CCC(c2nc(N)no2)C1` (stereo not given): the values for the growth inhibition in test [1] and in test [4] were 2% and 95% (active), respectively. For the same compound, the inhibition was 15% in test [2] and 0% in test [3]. For the same compound, the result in test [5], in test [6], in test [7] and in test [8] was inactive.

Take `c1ccc2[nH]c(-c3ccc(-c4ccc(CN5CCN(c6ccncc6)CC5)cc4)s3)nc2c1`: the growth inhibition in test [1] was 100% (active); in test [4] it was 101% (active). For the same compound, the inhibition was 25% in test [2] and -5% in test [3]. For the same compound, the result in test [5], in test [6], in test [7] and in test [8] was inactive.

`CC(C)c1ccc(NC(=O)NCCCC2CCCN(CCCCCNC(=O)/C=C/c3ccc(Cl)c(Cl)c3)C2)cc1` (stereo not given): the figures for the growth inhibition in test [1] and in test [4] were 42% and 90% (active), respectively. The inhibition was 25% in test [2] and -2% in test [3]. Moreover, the outcome in test [5], in test [6], in test [7] and in test [8] was inactive.

Turning to `O=S(=O)(Nc1ccc2nccc(N3CCNCC3)c2c1)c1ccc(-c2ccccc2)cc1`, the growth inhibition in test [1] was -1%; in test [4], 101% (active). The inhibition was -3% in test [2] and -2% in test [3]. In addition, the outcome in test [5], in test [6], in test [7] and in test [8] was inactive.

Regarding `c1cc(CNCCc2ccncc2)cc(-c2cccc(-c3nc4ccccc4[nH]3)c2)c1`, the growth inhibition in test [1] is 88% (active); in test [4] it was 100% (active). Further, the inhibition in test [2] was 21%; in test [3], 1%. Moreover, the result in test [5], in test [6], in test [7] and in test [8] was inactive.

As to `Cc1cccc2[nH]c(-c3ccc(-c4ccc(NC(=O)c5cncn5C)cc4)s3)nc12`, the results for the growth inhibition in test [1] and in test [4] were 30% and 102% (active), respectively. In addition, the inhibition in test [2] was 49%; in test [3], 4%. In addition, the outcome in test [5], in test [6], in test [7] and in test [8] was inactive.

As for `O=C(Nc1ccc(-c2ccc(-c3nc4ccccc4[nH]3)s2)cc1)c1ccncc1`, the growth inhibition is 95% (active) in test [1] and 94% (active) in test [4]. Further, the inhibition in test [2] was 21%; in test [3] it was -5%. The outcome in test [5], in test [6], in test [7] and in test [8] was inactive.

Consider `COc1ccc(Cn2c(Nc3cccc(C(F)(F)F)c3)nc3cc(C(=O)NC4CC4)cnc32)cc1Cl`, for which the growth inhibition in test [1] is 96% (active); in test [4] it was 94% (active). Also, the inhibition in test [2] was -2%; in test [3] it was -3%. Also, the result in test [5], in test [6], in test [7] and in test [8] was inactive.

Turning to `Cc1cccc(C(O)CNc2ccnc(Nc3cccc(-c4csc(C)n4)c3)n2)c1` (stereo not given), the values for the growth inhibition in test [1] and in test [4] were 88% (active) and 99% (active), respectively. The inhibition in test [2] was 29%; in test [3], 2%. Also, the result in test [5], in test [6], in test [7] and in test [8] was inactive.

Regarding `CCCCCN1CCC(NC(=O)c2ccc(C(=O)Nc3ccc(C(C)C)cc3)cc2)C1` (stereo not given), the figures for the growth inhibition in test [1] and in test [4] were 17% and 95% (active), respectively. For the same compound, the inhibition in test [2] is 38%; in test [3] it was 2%. Moreover, the outcome in test [5], in test [6], in test [7] and in test [8] was inactive.

Consider `NCCCCc1c(-c2ccc(Cl)c(Cl)c2)[nH]c2ccc(Cl)cc12`, for which the growth inhibition in test [1] is 20%; in test [4], 97% (active). Besides, the inhibition in test [2] is 33%; in test [3], -9%. Moreover, the result in test [5], in test [6], in test [7] and in test [8] was inactive.

Take `O=C(Nc1ccc2c(c1)CCC2)c1cccc(CN2CCCN(Cc3cccc(O)c3)CC2)c1`: the growth inhibition in test [1] is 20%; in test [4] it was 91% (active). The inhibition is 10% in test [2] and 0% in test [3]. Moreover, the result in test [5], in test [6], in test [7] and in test [8] was inactive.

For `C[C@@H]1CN(c2ncc(-c3ccc(CNC4Cc5ccccc5C4)cc3)cn2)C[C@H](C)N1`, the growth inhibition in test [1] was 78% (active); in test [4], 85% (active). Moreover, the inhibition was 27% in test [2] and -10% in test [3]. Moreover, the result in test [5], in test [6], in test [7] and in test [8] was inactive.

As for `COc1cc(CN=C(Nc2ccc(-c3ccccc3)cc2)Nc2ccc(C#N)cc2O)cc(OC)c1`, the values for the growth inhibition in test [1] and in test [4] were 64% (active) and 95% (active), respectively. Also, the inhibition in test [2] was -4%; in test [3], 5%. Besides, the outcome in test [5], in test [6], in test [7] and in test [8] was inactive.

In the case of `CCOC(=O)N1CCC(NC(=O)c2ccc(C(C)(C)C)cc2OC)CC1`, the growth inhibition in test [1] is -5%; in test [4], 88% (active). Also, the inhibition in test [2] is -7%; in test [3] it was 0%. For the same compound, the outcome in test [5], in test [6], in test [7] and in test [8] was inactive.

Regarding `CCN1CCN(c2cc(C)c3cc(NC(=O)c4cc(OC)cc(OC)c4)ccc3n2)CC1`, the growth inhibition in test [1] is 90% (active); in test [4] it was 102% (active). The inhibition in test [2] was 0%; in test [3] it was 4%. In addition, the result in test [5], in test [6], in test [7] and in test [8] was inactive.

As to `CCC[C@@H]([C@@H](Cc1ccc(C)s1)C(=O)N[C@@H](CNC(C)=O)C(=O)Nc1nccs1)N(O)C=O`, the growth inhibition in test [1] is 96% (active); in test [4] it was 97% (active). Moreover, the inhibition in test [2] is -1%; in test [3], 2%. Besides, the outcome in test [5], in test [6], in test [7] and in test [8] was inactive.

For `O=C(NC1CCN(c2ccnc3cc(Cl)ccc23)C1)c1ccc(F)cc1` (stereo not given), the growth inhibition in test [1] is 97% (active); in test [4], 94% (active). Also, the inhibition in test [2] was 26%; in test [3], 4%. Further, the result in test [5], in test [6], in test [7] and in test [8] was inactive.

Regarding `COC(=O)c1cc2cccc(NC[C@@H](C)NC[C@H](O)c3cccc(Cl)c3)c2[nH]1`, the growth inhibition was 99% (active) in test [1] and 98% (active) in test [4]. Besides, the inhibition in test [2] was -8%; in test [3] it was -3%. The result in test [5], in test [6], in test [7] and in test [8] was inactive.

These data come from PubChem BioAssay.
